# Assay results from the supplement of paper PMC7765376.
# Counter-ions that a name gives are not always drawn. In all, about 1,500 compounds were measured (“Excess HSA synergy score (sum over dose matrix of excess over highest single agent)”: median about 43, lowest 2% from about -900 on). The sample as a whole holds a higher share of the lowest values than the screen did.
# Test system: PEO-1
# Assay: Excess HSA synergy score (sum over dose matrix of excess over highest single agent) (score (summed % response)); higher = less synergy / more antagonism (negative = synergy)
# Details: 72 h, read-out: viability/apoptosis luminescence (CellTiter-Glo or Caspase3-Glo / not stated per table)
# [1] = matrix design: 6x6, 5-fold dilutions (primary screen)
# [2] = matrix design: 10x10, 9-step dilutions (confirmatory)
Compound,Excess HSA synergy score [1],Excess HSA synergy score [2]
CCC1=C[C@@H]2CN(C1)Cc1c([nH]c3ccccc13)[C@@](C(=O)OC)(c1cc3c(cc1OC)N(C)[C@H]1[C@@](O)(C(=O)OC)[C@H](OC(C)=O)[C@]4(CC)C=CCN5CC[C@]31[C@@H]54)C2 [Vinorelbine] + CC[C@H](NC(=O)[C@H](C)NC)C(=O)N1C[C@@H](O)C[C@H]1Cc1c(-c2[nH]c3cc(F)ccc3c2C[C@@H]2C[C@H](O)CN2C(=O)[C@H](CC)NC(=O)[C@H](C)NC)[nH]c2cc(F)ccc12 [Birinapant],91.9,
CCC(=O)N1CCN(c2ccc(-n3c(=O)ccc4cnc5ccc(-c6cnc7ccccc7c6)cc5c43)cc2C(F)(F)F)CC1 [Torin-1] + CC[C@H](NC(=O)[C@H](C)NC)C(=O)N1C[C@@H](O)C[C@H]1Cc1c(-c2[nH]c3cc(F)ccc3c2C[C@@H]2C[C@H](O)CN2C(=O)[C@H](CC)NC(=O)[C@H](C)NC)[nH]c2cc(F)ccc12 [Birinapant],-195,
Nc1ccc(-c2ccc3ncc4ccc(=O)n(-c5cccc(C(F)(F)F)c5)c4c3c2)cn1 [Torin-2] + CC[C@H](NC(=O)[C@H](C)NC)C(=O)N1C[C@@H](O)C[C@H]1Cc1c(-c2[nH]c3cc(F)ccc3c2C[C@@H]2C[C@H](O)CN2C(=O)[C@H](CC)NC(=O)[C@H](C)NC)[nH]c2cc(F)ccc12 [Birinapant],-80.4,-999
COc1cc2c(Nc3ccc(Cl)c(Cl)c3F)ncnc2cc1OC[C@@H]1C[C@@H]2CN(C)C[C@@H]2C1 + CC[C@H](NC(=O)[C@H](C)NC)C(=O)N1C[C@@H](O)C[C@H]1Cc1c(-c2[nH]c3cc(F)ccc3c2C[C@@H]2C[C@H](O)CN2C(=O)[C@H](CC)NC(=O)[C@H](C)NC)[nH]c2cc(F)ccc12 [Birinapant],-5.11,
Cc1[nH]c(/C=C2\C(=O)Nc3ccc(S(=O)(=O)N(C)c4cccc(Cl)c4)cc32)c(C)c1C(=O)N1CCN(C)CC1 + CC[C@H](NC(=O)[C@H](C)NC)C(=O)N1C[C@@H](O)C[C@H]1Cc1c(-c2[nH]c3cc(F)ccc3c2C[C@@H]2C[C@H](O)CN2C(=O)[C@H](CC)NC(=O)[C@H](C)NC)[nH]c2cc(F)ccc12 [Birinapant],-71.9,
CN1CCC(COc2cnc(-c3cccc(Cn4nc(-c5cccc(C#N)c5)ccc4=O)c3)nc2)CC1 + CC[C@H](NC(=O)[C@H](C)NC)C(=O)N1C[C@@H](O)C[C@H]1Cc1c(-c2[nH]c3cc(F)ccc3c2C[C@@H]2C[C@H](O)CN2C(=O)[C@H](CC)NC(=O)[C@H](C)NC)[nH]c2cc(F)ccc12 [Birinapant],19.6,
CNc1nccc(-c2cccnc2Oc2cc(C(=O)Nc3cccc(C(F)(F)F)c3)ccc2C)n1 + CC[C@H](NC(=O)[C@H](C)NC)C(=O)N1C[C@@H](O)C[C@H]1Cc1c(-c2[nH]c3cc(F)ccc3c2C[C@@H]2C[C@H](O)CN2C(=O)[C@H](CC)NC(=O)[C@H](C)NC)[nH]c2cc(F)ccc12 [Birinapant],73.8,
CN1CCCN(C(=O)c2cccc(-c3ccc(/C=C4/C(=O)Nc5ccc(Cl)cc54)o3)c2)CC1 + CC[C@H](NC(=O)[C@H](C)NC)C(=O)N1C[C@@H](O)C[C@H]1Cc1c(-c2[nH]c3cc(F)ccc3c2C[C@@H]2C[C@H](O)CN2C(=O)[C@H](CC)NC(=O)[C@H](C)NC)[nH]c2cc(F)ccc12 [Birinapant],92.9,-1060
COc1cc(-c2nn([C@H]3CC[C@H](N4CCN(C(C)=O)CC4)CC3)c3ncnc(N)c23)ccc1NC(=O)c1cc2ccccc2n1C + CC[C@H](NC(=O)[C@H](C)NC)C(=O)N1C[C@@H](O)C[C@H]1Cc1c(-c2[nH]c3cc(F)ccc3c2C[C@@H]2C[C@H](O)CN2C(=O)[C@H](CC)NC(=O)[C@H](C)NC)[nH]c2cc(F)ccc12 [Birinapant],112,
c1ccc(CNc2nc(NCc3ccccc3)c3ccccc3n2)cc1 + CC[C@H](NC(=O)[C@H](C)NC)C(=O)N1C[C@@H](O)C[C@H]1Cc1c(-c2[nH]c3cc(F)ccc3c2C[C@@H]2C[C@H](O)CN2C(=O)[C@H](CC)NC(=O)[C@H](C)NC)[nH]c2cc(F)ccc12 [Birinapant],-180,
COc1cc(OC)cc(-c2ccc3ncc4ccc(=O)n(-c5ccc(N6CCNCC6)c(C(F)(F)F)c5)c4c3c2)c1 + CC[C@H](NC(=O)[C@H](C)NC)C(=O)N1C[C@@H](O)C[C@H]1Cc1c(-c2[nH]c3cc(F)ccc3c2C[C@@H]2C[C@H](O)CN2C(=O)[C@H](CC)NC(=O)[C@H](C)NC)[nH]c2cc(F)ccc12 [Birinapant],160,
CO[C@@H]1[C@H](N(C)C(=O)c2ccccc2)C[C@H]2O[C@]1(C)n1c3ccccc3c3c4c(c5c6ccccc6n2c5c31)C(=O)NC4=O [Stauprimide] + CC[C@H](NC(=O)[C@H](C)NC)C(=O)N1C[C@@H](O)C[C@H]1Cc1c(-c2[nH]c3cc(F)ccc3c2C[C@@H]2C[C@H](O)CN2C(=O)[C@H](CC)NC(=O)[C@H](C)NC)[nH]c2cc(F)ccc12 [Birinapant],168,
Cn1cc(-c2ccc3nnc(Sc4ccc5ncccc5c4)n3n2)cn1 + CC[C@H](NC(=O)[C@H](C)NC)C(=O)N1C[C@@H](O)C[C@H]1Cc1c(-c2[nH]c3cc(F)ccc3c2C[C@@H]2C[C@H](O)CN2C(=O)[C@H](CC)NC(=O)[C@H](C)NC)[nH]c2cc(F)ccc12 [Birinapant],117,
CS(=O)(=O)Oc1ccc2c(NC(N)=O)c(C(=O)c3ccc(Cl)cc3Cl)oc2c1 [Lirimilast] + CC[C@H](NC(=O)[C@H](C)NC)C(=O)N1C[C@@H](O)C[C@H]1Cc1c(-c2[nH]c3cc(F)ccc3c2C[C@@H]2C[C@H](O)CN2C(=O)[C@H](CC)NC(=O)[C@H](C)NC)[nH]c2cc(F)ccc12 [Birinapant],-20.9,
CCOC(=O)[C@@H](N)CCC(=O)N[C@@H](CSCc1ccccc1)C(=O)N[C@@H](C(=O)OCC)c1ccccc1 [Ezatiostat] + CC[C@H](NC(=O)[C@H](C)NC)C(=O)N1C[C@@H](O)C[C@H]1Cc1c(-c2[nH]c3cc(F)ccc3c2C[C@@H]2C[C@H](O)CN2C(=O)[C@H](CC)NC(=O)[C@H](C)NC)[nH]c2cc(F)ccc12 [Birinapant],49.2,
CCC(C)SSc1ncc[nH]1 (stereo unspecified) + CC[C@H](NC(=O)[C@H](C)NC)C(=O)N1C[C@@H](O)C[C@H]1Cc1c(-c2[nH]c3cc(F)ccc3c2C[C@@H]2C[C@H](O)CN2C(=O)[C@H](CC)NC(=O)[C@H](C)NC)[nH]c2cc(F)ccc12 [Birinapant],79.6,
NC(=O)c1cccc(-c2cccc(OC(=O)NC3CCCCC3)c2)c1 + CC[C@H](NC(=O)[C@H](C)NC)C(=O)N1C[C@@H](O)C[C@H]1Cc1c(-c2[nH]c3cc(F)ccc3c2C[C@@H]2C[C@H](O)CN2C(=O)[C@H](CC)NC(=O)[C@H](C)NC)[nH]c2cc(F)ccc12 [Birinapant],46.3,
CC(=O)[C@]1(O)Cc2c(O)c3c(c(O)c2[C@@H](O[C@H]2C[C@H](N)[C@H](O)[C@H](C)O2)C1)C(=O)c1ccccc1C3=O [Idarubicin hydrochloride] + CC[C@H](NC(=O)[C@H](C)NC)C(=O)N1C[C@@H](O)C[C@H]1Cc1c(-c2[nH]c3cc(F)ccc3c2C[C@@H]2C[C@H](O)CN2C(=O)[C@H](CC)NC(=O)[C@H](C)NC)[nH]c2cc(F)ccc12 [Birinapant],-126,-1080
COc1ccc(OC)c(-c2nnc3ccc(-c4ccc(OC)c(O[C@@H]5CCOC5)c4)nn23)c1 + CC[C@H](NC(=O)[C@H](C)NC)C(=O)N1C[C@@H](O)C[C@H]1Cc1c(-c2[nH]c3cc(F)ccc3c2C[C@@H]2C[C@H](O)CN2C(=O)[C@H](CC)NC(=O)[C@H](C)NC)[nH]c2cc(F)ccc12 [Birinapant],-150,
COc1cccc2c1C(=O)c1c(O)c3c(c(O)c1C2=O)C[C@@](O)(C(C)=O)C[C@@H]3O[C@H]1C[C@H](N)[C@H](O)[C@H](C)O1 [Daunorubicin] + CC[C@H](NC(=O)[C@H](C)NC)C(=O)N1C[C@@H](O)C[C@H]1Cc1c(-c2[nH]c3cc(F)ccc3c2C[C@@H]2C[C@H](O)CN2C(=O)[C@H](CC)NC(=O)[C@H](C)NC)[nH]c2cc(F)ccc12 [Birinapant],-171,
Cc1[nH]c(/C=C2\C(=O)Nc3ccc(S(=O)(=O)Cc4c(Cl)cccc4Cl)cc32)c(C)c1C(=O)N1CCC[C@@H]1CN1CCCC1 + CC[C@H](NC(=O)[C@H](C)NC)C(=O)N1C[C@@H](O)C[C@H]1Cc1c(-c2[nH]c3cc(F)ccc3c2C[C@@H]2C[C@H](O)CN2C(=O)[C@H](CC)NC(=O)[C@H](C)NC)[nH]c2cc(F)ccc12 [Birinapant],-132,
Nc1cc(C(F)(F)F)c(-c2cc(N3CCOCC3)nc(N3CCOCC3)n2)cn1 + CC[C@H](NC(=O)[C@H](C)NC)C(=O)N1C[C@@H](O)C[C@H]1Cc1c(-c2[nH]c3cc(F)ccc3c2C[C@@H]2C[C@H](O)CN2C(=O)[C@H](CC)NC(=O)[C@H](C)NC)[nH]c2cc(F)ccc12 [Birinapant],242,
COc1cccc2c1C(=O)c1c(O)c3c(c(O)c1C2=O)C[C@@](O)(C(=O)CO)C[C@@H]3O[C@H]1C[C@H](N)[C@H](O[C@@H]2CCCCO2)[C@H](C)O1 [Pirarubicin] + CC[C@H](NC(=O)[C@H](C)NC)C(=O)N1C[C@@H](O)C[C@H]1Cc1c(-c2[nH]c3cc(F)ccc3c2C[C@@H]2C[C@H](O)CN2C(=O)[C@H](CC)NC(=O)[C@H](C)NC)[nH]c2cc(F)ccc12 [Birinapant],-150,
